Drawing on the OligoGym collection, this text covers sensor-assay potency score (higher = more potent) for 40 sequences.
Note: reference of the scale not given here.

The target in the first assay is DCX. Briefly: pooled miR-30 sensor sort-seq; sequence = guide strand. As to conditions: shRNA.
In the case of TTCTCTTATATGGACTGTCTAT, the sensor-assay potency score (higher = more potent) was -0.935. As to TAACATAGAATATAAACTGAGA, the sensor-assay potency score (higher = more potent) was -0.639. On the same count and under the same terms, the value for TTGGGATTGACATTCTTGGTGT was 0.0923; that for TTGTATACAAGTCATAAGGGAT was -0.914; that for TTAACACCTACAATCTGGCTTC was 0.157.

Turning to TTAAAGAACTTACCACACGTGG, the sensor-assay potency score (higher = more potent) was -0.728. The same measure, in the same setting: as for TACAAGGTGACTTCTGTTGTGC, the figure is 0.124; as for TACAACTGTAAGACAACTGGGA, 0.406.

With TTGATCACAATGCTGTTCCTTA, the sensor-assay potency score (higher = more potent) was 0.503. On the same count and under the same terms, the value for TCTAGTAGTACATATACCGCAA was 0.223; that for TTGAATGCTGCGAATCTTCAGC was -0.1. In turn, TATTCATCTTGTTTTCTCCTGG showed a sensor-assay potency score (higher = more potent) of 0.366.

Consider TTCGGTAGAAGCTACAGTGGGC, for which the sensor-assay potency score (higher = more potent) was determined as 0.324. On the same count and under the same terms, the value for AATGACATTACACACATCTTGC was -0.654; that for TTACTTGTGACTGTGGAGGAGA was -0.0876. The same measure, in the same setting: the value for TCAATTATTAGTATTTAGCTGA was 0.00518. The same measure, in the same setting: the value for TCTATCTTAAAACAGCTGCAGG was -0.806; that for TAAATTAACACCTACAATCTGG was -0.105.

For the next assay, the target named is DDAH1. The assay is described as above. The following applies: shRNA.
With TAAAACATCTCCGCCATCTAAA, the sensor-assay potency score (higher = more potent) is -0.943. Same read-out and setting: the value for TAAACCTTTGCACTTTCTGGAT was -0.647; that for TTTCATCTCTACTATATTGAGC was -0.645; that for ATCTCTACTATATTGAGCTGAA was -0.824.

In the case of TTAATTAAAACTGAGCAGCAGG, the sensor-assay potency score (higher = more potent) is -0.0699. Same read-out and setting: the value for TTAGATATATACAGTTTGCTGC was -0.536; that for TTGCATGATCTTAAGGGCCTTC was -0.108.

In the case of TTTCTGGATACTCTTCCGGGGT, the sensor-assay potency score (higher = more potent) was -1.06. On the same count and under the same terms, as for TACAGTTTGCTGCTATGTCATC, the figure is -1.54; as for TTCATCTTTCATCTCTACTATA, -1.1; as for TAAAGTTGCATTTTCATCTTTC, 0.237. The same measure, in the same setting: as for TACTATATTGAGCTGAAGTTTT, the figure is -1.16.

The target of another assay is DDB2. The description is as above. As to conditions: shRNA.
TCTCCTGTGACCACCATTCGGC: the sensor-assay potency score (higher = more potent) was -0.886. The same measure, in the same setting: the value for TAAAGTCTTGCAGCCTAGTTGT was -0.222. As to TAATACAATCTCGGAGGTCTTC, the sensor-assay potency score (higher = more potent) was -0.478. The same measure, in the same setting: as for TGAGTTTCCATCGAACACGTCG, the figure is 0.1; as for TACAATCTCGGAGGTCTTCTGG, -0.449. Same read-out and setting: as for TCCATCGAACACGTCGATCGTC, the figure is -0.818. The sequence TTTAGTTCCAAGATAACCTTGG registered a sensor-assay potency score (higher = more potent) of 0.69. As to TAATATCCGGTAAGAATCCAGA, the sensor-assay potency score (higher = more potent) is -0.584. On the same count and under the same terms, the value for TCAAATAACTGCTTGATCCCTC was 0.323.

Sequence TTTAACAAATCGCCACCTCTGC came in with a sensor-assay potency score (higher = more potent) of -0.868.
